In the supplement of paper PMC7411054:

What was measured:
Experiment in all cases: phenotypically active (imaging signature differs from DMSO and reproducible) at any of 0.3-9 uM (binary (1 = active, 0 = inactive)); higher = active
Settings in all cases: treatment time: 24 h
A549-ACTB-RAB5A = test system: A549-ACTB-RAB5A
Outline: (§1)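 The reporter lines, fifteen in total and built by gene editing in A549, HepG2 and WPMY1 cells, used BFP for segmentation alongside GFP and RFP/FusionRed markers. Each was treated at 0.3, 1, 3 or 9 µM for 24 h in four wells and then imaged live, with live-cell features normalised to solvent control wells. Deviation meant ≥3 of 4 wells beyond the 95th percentile of control Euclidean distances; reproducibility meant a median replicate Pearson correlation above the 95th percentile of non-replicates. Only conditions meeting both were scored as phenotypically active.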

A549-CANX-COX4 = test system: A549-CANX-COX4
Outline: as §1

A549-GM130-SQSTM1 = test system: A549-GM130-SQSTM1
Outline: as §1

A549-TP53BP1-CLTA = test system: A549-TP53BP1-CLTA
Outline: as §1

A549-TUBA1B-RELA = test system: A549-TUBA1B-RELA
Outline: as §1

HepG2-ACTB-RAB5A = test system: HepG2-ACTB-RAB5A
Outline: as §1

HepG2-CANX-COX4 = test system: HepG2-CANX-COX4
Outline: as §1

HepG2-GM130-SQSTM1 = test system: HepG2-GM130-SQSTM1
Outline: as §1

HepG2-TP53BP1-CLTA = test system: HepG2-TP53BP1-CLTA
Outline: as §1

HepG2-TUBA1B-RELA = test system: HepG2-TUBA1B-RELA
Outline: as §1

WPMY1-ACTB-RAB5A = test system: WPMY1-ACTB-RAB5A
Outline: as §1

WPMY1-CANX-COX4 = test system: WPMY1-CANX-COX4
Outline: as §1

WPMY1-GM130-SQSTM1 = test system: WPMY1-GM130-SQSTM1
Outline: as §1

WPMY1-TP53BP1-CLTA = test system: WPMY1-TP53BP1-CLTA
Outline: as §1

WPMY1-TUBA1B-RELA = test system: WPMY1-TUBA1B-RELA
Outline: as §1

Measured: phenotypically active

C#C[C@]1(OC(C)=O)CC[C@H]2[C@@H]3CCC4=CC(=NO)CC[C@@H]4[C@H]3CC[C@@]21CC [norgestimate]
inactive: A549-ACTB-RAB5A 0 | A549-CANX-COX4 0 | A549-GM130-SQSTM1 0 | A549-TP53BP1-CLTA 0 | A549-TUBA1B-RELA 0 | HepG2-ACTB-RAB5A 0 | HepG2-CANX-COX4 0 | HepG2-GM130-SQSTM1 0 | HepG2-TP53BP1-CLTA 0 | HepG2-TUBA1B-RELA 0 | WPMY1-ACTB-RAB5A 0 | WPMY1-CANX-COX4 0 | WPMY1-GM130-SQSTM1 0 | WPMY1-TP53BP1-CLTA 0 | WPMY1-TUBA1B-RELA 0

CC1(C)[C@@H](O)CC[C@]2(C)[C@H]3C(=O)C=C4[C@@H]5C[C@@](C)(C(=O)O)CC[C@]5(C)CC[C@@]4(C)[C@]3(C)CC[C@@H]12 [Glycyrrhetinic Acid]
inactive: A549-ACTB-RAB5A 0 | A549-CANX-COX4 0 | A549-GM130-SQSTM1 0 | A549-TP53BP1-CLTA 0 | A549-TUBA1B-RELA 0 | HepG2-ACTB-RAB5A 0 | HepG2-CANX-COX4 0 | HepG2-GM130-SQSTM1 0 | HepG2-TP53BP1-CLTA 0 | HepG2-TUBA1B-RELA 0 | WPMY1-ACTB-RAB5A 0 | WPMY1-CANX-COX4 0 | WPMY1-GM130-SQSTM1 0 | WPMY1-TP53BP1-CLTA 0 | WPMY1-TUBA1B-RELA 0

CCCCC(=O)N(Cc1ccc(-c2ccccc2-c2nnn[nH]2)cc1)[C@H](C(=O)O)C(C)C [valsartan]
inactive: A549-ACTB-RAB5A 0 | A549-CANX-COX4 0 | A549-GM130-SQSTM1 0 | A549-TP53BP1-CLTA 0 | A549-TUBA1B-RELA 0 | HepG2-ACTB-RAB5A 0 | HepG2-CANX-COX4 0 | HepG2-GM130-SQSTM1 0 | HepG2-TP53BP1-CLTA 0 | HepG2-TUBA1B-RELA 0 | WPMY1-ACTB-RAB5A 0 | WPMY1-CANX-COX4 0 | WPMY1-GM130-SQSTM1 0 | WPMY1-TP53BP1-CLTA 0 | WPMY1-TUBA1B-RELA 0

COc1ccc(OC)c(C(O)CNC(=O)CN)c1 (stereo not given) [midodrine]
inactive: A549-ACTB-RAB5A 0 | A549-CANX-COX4 0 | A549-GM130-SQSTM1 0 | A549-TP53BP1-CLTA 0 | A549-TUBA1B-RELA 0 | HepG2-ACTB-RAB5A 0 | HepG2-CANX-COX4 0 | HepG2-GM130-SQSTM1 0 | HepG2-TP53BP1-CLTA 0 | HepG2-TUBA1B-RELA 0 | WPMY1-ACTB-RAB5A 0 | WPMY1-CANX-COX4 0 | WPMY1-GM130-SQSTM1 0 | WPMY1-TP53BP1-CLTA 0 | WPMY1-TUBA1B-RELA 0

CCCCCOC(=O)Nc1nc(=O)n([C@@H]2O[C@H](C)[C@@H](O)[C@H]2O)cc1F [capecitabine]
inactive: A549-ACTB-RAB5A 0 | A549-CANX-COX4 0 | A549-GM130-SQSTM1 0 | A549-TP53BP1-CLTA 0 | A549-TUBA1B-RELA 0 | HepG2-ACTB-RAB5A 0 | HepG2-CANX-COX4 0 | HepG2-GM130-SQSTM1 0 | HepG2-TP53BP1-CLTA 0 | HepG2-TUBA1B-RELA 0 | WPMY1-ACTB-RAB5A 0 | WPMY1-CANX-COX4 0 | WPMY1-GM130-SQSTM1 0 | WPMY1-TP53BP1-CLTA 0 | WPMY1-TUBA1B-RELA 0

N[C@@H](CSC(c1ccccc1)(c1ccccc1)c1ccccc1)C(=O)O [S-Trityl-L-cysteine]
inactive: A549-ACTB-RAB5A 0 | A549-CANX-COX4 0 | A549-GM130-SQSTM1 0 | A549-TP53BP1-CLTA 0 | A549-TUBA1B-RELA 0 | HepG2-ACTB-RAB5A 0 | HepG2-CANX-COX4 0 | HepG2-GM130-SQSTM1 0 | HepG2-TP53BP1-CLTA 0 | HepG2-TUBA1B-RELA 0 | WPMY1-ACTB-RAB5A 0 | WPMY1-CANX-COX4 0 | WPMY1-GM130-SQSTM1 0 | WPMY1-TP53BP1-CLTA 0 | WPMY1-TUBA1B-RELA 0

CCCCCCCCCCCCCCCCCCc1ccc(C(=O)/C=C/C(=O)O)cc1
inactive: A549-ACTB-RAB5A 0 | A549-CANX-COX4 0 | A549-GM130-SQSTM1 0 | A549-TP53BP1-CLTA 0 | A549-TUBA1B-RELA 0 | HepG2-ACTB-RAB5A 0 | HepG2-CANX-COX4 0 | HepG2-GM130-SQSTM1 0 | HepG2-TP53BP1-CLTA 0 | HepG2-TUBA1B-RELA 0 | WPMY1-ACTB-RAB5A 0 | WPMY1-CANX-COX4 0 | WPMY1-GM130-SQSTM1 0 | WPMY1-TP53BP1-CLTA 0 | WPMY1-TUBA1B-RELA 0

CC(=O)N[C@@H](CC(=O)O)C(=O)N[C@@H](CCC(=O)O)C(=O)O [Spaglumic acid]
inactive: A549-ACTB-RAB5A 0 | A549-CANX-COX4 0 | A549-GM130-SQSTM1 0 | A549-TP53BP1-CLTA 0 | A549-TUBA1B-RELA 0 | HepG2-ACTB-RAB5A 0 | HepG2-CANX-COX4 0 | HepG2-GM130-SQSTM1 0 | HepG2-TP53BP1-CLTA 0 | HepG2-TUBA1B-RELA 0 | WPMY1-ACTB-RAB5A 0 | WPMY1-CANX-COX4 0 | WPMY1-GM130-SQSTM1 0 | WPMY1-TP53BP1-CLTA 0 | WPMY1-TUBA1B-RELA 0

FC(F)OC(F)C(F)(F)F (stereo not given) [desflurane]
inactive: A549-ACTB-RAB5A 0 | A549-CANX-COX4 0 | A549-GM130-SQSTM1 0 | A549-TP53BP1-CLTA 0 | A549-TUBA1B-RELA 0 | HepG2-ACTB-RAB5A 0 | HepG2-CANX-COX4 0 | HepG2-GM130-SQSTM1 0 | HepG2-TP53BP1-CLTA 0 | HepG2-TUBA1B-RELA 0 | WPMY1-ACTB-RAB5A 0 | WPMY1-CANX-COX4 0 | WPMY1-GM130-SQSTM1 0 | WPMY1-TP53BP1-CLTA 0 | WPMY1-TUBA1B-RELA 0

CCCc1nc(C)c2c(C)nc3ccc(OC)nc3n12
inactive: A549-ACTB-RAB5A 0 | A549-CANX-COX4 0 | A549-GM130-SQSTM1 0 | A549-TP53BP1-CLTA 0 | A549-TUBA1B-RELA 0 | HepG2-ACTB-RAB5A 0 | HepG2-CANX-COX4 0 | HepG2-GM130-SQSTM1 0 | HepG2-TP53BP1-CLTA 0 | HepG2-TUBA1B-RELA 0 | WPMY1-ACTB-RAB5A 0 | WPMY1-CANX-COX4 0 | WPMY1-GM130-SQSTM1 0 | WPMY1-TP53BP1-CLTA 0 | WPMY1-TUBA1B-RELA 0

CC(C)(C)NC[C@H](O)COc1nsnc1N1CCOCC1 [timolol]
inactive: A549-ACTB-RAB5A 0 | A549-CANX-COX4 0 | A549-GM130-SQSTM1 0 | A549-TP53BP1-CLTA 0 | A549-TUBA1B-RELA 0 | HepG2-ACTB-RAB5A 0 | HepG2-CANX-COX4 0 | HepG2-GM130-SQSTM1 0 | HepG2-TP53BP1-CLTA 0 | HepG2-TUBA1B-RELA 0 | WPMY1-ACTB-RAB5A 0 | WPMY1-CANX-COX4 0 | WPMY1-GM130-SQSTM1 0 | WPMY1-TP53BP1-CLTA 0 | WPMY1-TUBA1B-RELA 0
